Experimental data from PubChem BioAssay AID1159580 (chemical genetic matrix, 2015).
Hit rate of the full screen: of about 5,500 compounds, about 2,000 (36%) were called active. Roughly 18% stayed inconclusive and do not appear here. Cut-off read from the data, not from the text of the source: active = normalized growth mostly below about 0.91 (no sharp cut-off); inconclusive = no clear call, values can overlap the other calls; inactive = mostly above about 0.92. Some of the results follow.

Experiment: chemical genetic growth profiling, strain panel (AID 1159580);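 note: tested at 20 µM; growth read once vehicle control cultures reached saturation at 30 °C; 1 = growth at the plate median or of vehicle wells; lower values mean less growth of the strain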
Conditions: S. cerevisiae deletion strains, growth OD

Measured: normalized growth

CCCCC/C=C/CCC(=O)N[C@H]1[C@H](Oc2c3cc4cc2Oc2ccc(cc2Cl)[C@@H](O[C@@H]2O[C@H](CO)[C@@H](O)[C@H](O)[C@H]2NC(C)=O)[C@@H]2NC(=O)[C@H](NC(=O)[C@@H]4NC(=O)[C@H]4NC(=O)C(Cc5ccc(c(Cl)c5)O3)NC(=O)[C@H](N)c3ccc(O)c(c3)Oc3cc(O)cc4c3)c3ccc(O)c(c3)-c3c(OC4O[C@H](CO)[C@@H](O)[C@H](O)[C@@H]4O)cc(O)cc3[C@@H](C(=O)O)NC2=O)O[C@H](CO)[C@@H](O)[C@@H]1O (stereo not given in full)
inactive: locus YAL021C, strain ccr4, hits give low values 1 | locus YAL026C, strain drs2, hits give low values 1 | locus YAL030W, strain snc1, hits give low values 0.995 | locus YBL061C, strain skt5, hits give low values 0.987 | locus YBR009C, strain hhf1, hits give low values 0.996 | locus YBR023C, strain chs3, hits give low values 0.998 | locus YBR171W, strain sec66, hits give low values 1 | locus YBR231C, strain swc5, hits give low values 0.991 | locus YBR279W, strain paf1, hits give low values 0.997 | locus YCL011C, strain gbp2, hits give low values 1.01 | locus YCL016C, strain dcc1, hits give low values 0.995 | locus YCL061C, strain MRC1, hits give low values 0.999 | locus YCL069W, strain vba3, hits give low values 0.996 | locus YCR088W, strain abp1, hits give low values 1.01 | locus YDL005C, strain med2, hits give low values 0.995 | locus YDL040C, strain nat1, hits give low values 1 | locus YDR001C, strain nth1, hits give low values 1 | locus YDR069C, strain doa4, hits give low values 1 | locus YDR137W, strain rgp1, hits give low values 1.01 | locus YDR159W, strain sac3, hits give low values 0.977 | locus YDR195W, strain ref2 0.918 | locus YDR297W, strain sur2, hits give low values 0.998 | locus YDR334W, strain swr1, hits give low values 1.01 | locus YDR335W, strain msn5, hits give low values 0.998 | locus YDR392W, strain spt3, hits give low values 0.967 | locus YEL003W, strain gim4, hits give low values 0.989 | locus YEL037C, strain rad23, hits give low values 1.05 | locus YEL061C, strain CIN8 (second series), hits give low values 0.999 | locus YER015W, strain faa2, hits give low values 0.999 | locus YER016W, strain bim1, hits give low values 1.01 | locus YER111C, strain swi4, hits give low values 0.987 | locus YER155C, strain BEM2 (second series), hits give low values 1.01 | locus YFR010W, strain ubp6, hits give low values 1.03 | locus YGL167C, strain pmr1, hits give low values 0.993 | locus YGL173C, strain kem1, hits give low values 0.994 | locus YGL227W, strain vid30, hits give low values 1 | locus YGL240W, strain doc1, hits give low values 0.973 | locus YGL253W, strain hxk2, hits give low values 1 | locus YHR013C, strain ard1, hits give low values 0.981 | locus YHR027C, strain rpn1, hits give low values 1 | locus YHR030C, strain SLT2, hits give low values 0.964 | locus YHR079C, strain IRE1, hits give low values 0.956 | locus YHR142W, strain chs7, hits give low values 1.03 | locus YJL092W, strain hpr5, hits give low values 1 | locus YJL095W, strain BCK1 (second series), hits give low values 1 | locus YJL095W, strain BCK1, hits give low values 0.956 | locus YJL115W, strain asf1, hits give low values 0.996 | locus YJL129C, strain trk1, hits give low values 1 | locus YJL154C, strain vps35, hits give low values 1.01 | locus YJL164C, strain tpk1, hits give low values 1.01 | locus YJL166W, strain qcr8, hits give low values 0.993 | locus YJL187C, strain SWE1, hits give low values 1 | locus YJR066W, strain TOR1, hits give low values 0.935 | locus YKL160W, strain elf1, hits give low values 0.995 | locus YKR026C, strain gcn3, hits give low values 0.99 | locus YKR091W, strain srl3, hits give low values 0.996 | locus YLL001W, strain dnm1, hits give low values 1.02 | locus YLL026W, hits give low values 0.996 | locus YLL041C, strain sdh2, hits give low values 1 | locus YLR027C, strain aat2, hits give low values 1.01 | locus YLR113W, strain HOG1, hits give low values 0.942 | locus YLR221C, strain rsa3, hits give low values 1.01 | locus YLR258W, strain gsy2, hits give low values 1.01 | locus YLR262C, strain YPT6 (second series), hits give low values 1.01 | locus YLR320W, strain mms22, hits give low values 0.988 | locus YLR342W, strain FKS1, hits give low values 0.988 | locus YLR357W, strain rsc2, hits give low values 1 | locus YLR370C, strain arc18, hits give low values 1 | locus YLR384C, strain iki3, hits give low values 1 | locus YML120C, strain ndi1, hits give low values 1.01 | locus YMR058W, strain fet3, hits give low values 1 | locus YMR125W, strain sto1, hits give low values 1.01 | locus YMR129W, hits give low values 0.998 | locus YMR205C, strain PFK2, hits give low values 0.993 | locus YMR231W, strain pep5, hits give low values 0.991 | locus YNL071W, strain lat1, hits give low values 1 | locus YNL183C, strain NPR1, hits give low values 0.936 | locus YNL209W, strain ssb2, hits give low values 1 | locus YNL248C, strain rpa49, hits give low values 1.01 | locus YNL322C, strain KRE1 (second series), hits give low values 0.991 | locus YNR049C, strain mso1, hits give low values 1.01 | locus YOR001W, strain rrp6, hits give low values 1.01 | locus YOR070C, strain gyp1, hits give low values 1.02 | locus YOR080W, strain dia2, hits give low values 0.98 | locus YOR083W, strain WHI5, hits give low values 1 | locus YOR106W, strain vam3, hits give low values 1.02 | locus YOR231W, strain MKK1, hits give low values 0.961 | locus YOR265W, strain rbl2, hits give low values 1 | locus YOR270C, strain vph1, hits give low values 0.993 | locus YOR290C, strain snf2, hits give low values 1.01 | locus YPL051W, strain arl3, hits give low values 1.01 | locus YPL078C, strain atp4, hits give low values 0.999 | locus YPL106C, strain sse1, hits give low values 0.971 | locus YPL240C, strain hsp82, hits give low values 0.999 | locus YPL256C, strain CLN2, hits give low values 0.946
